Article PMC7826789 (International Journal of Molecular Sciences, 2021)

How the values were obtained:
Settings in all cases: Compound Concentration (nM):1000
RET(V804M) = test system: RET(V804M)
RET = test system: RET
RIOK1 = test system: RIOK1
RIOK2 = test system: RIOK2
RIOK3 = test system: RIOK3
RIPK1 = test system: RIPK1
RIPK2 = test system: RIPK2
RIPK4 = test system: RIPK4
RIPK5 = test system: T1, RIPK5
T1 construct: gene DSTYK

ROCK1 = test system: ROCK1
ROCK2 = test system: ROCK2
ROS1 = test system: ROS1
[1] = test system: RPS6KA4(Kin.Dom.1-N-terminal)
[2] = test system: RPS6KA4(Kin.Dom.2-C-terminal)
[3] = test system: RPS6KA5(Kin.Dom.1-N-terminal)
[4] = test system: RPS6KA5(Kin.Dom.2-C-terminal)
[5] = test system: T2, RSK1(Kin.Dom.1-N-terminal)
T2 construct: gene RPS6KA1

[6] = test system: T3, RSK1(Kin.Dom.2-C-terminal)
T3 construct: gene RPS6KA1

[7] = test system: T4, RSK2(Kin.Dom.1-N-terminal)
T4 construct: gene RPS6KA3

[8] = test system: T5, RSK2(Kin.Dom.2-C-terminal)
T5 construct: gene RPS6KA3
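Note: KINOMEscan scanMAX binding as percent activity remaining versus control; lower means stronger binding.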

Row | SMILES | Percent Control (RET(V804M)) [%] | Percent Control (RET) [%] | Percent Control (RIOK1) [%] | Percent Control (RIOK2) [%] | Percent Control (RIOK3) [%] | Percent Control (RIPK1) [%] | Percent Control (RIPK2) [%] | Percent Control (RIPK4) [%] | Percent Control (RIPK5) [%] | Percent Control (ROCK1) [%] | Percent Control (ROCK2) [%] | Percent Control (ROS1) [%] | Percent Control [1] [%] | Percent Control [2] [%] | Percent Control [3] [%] | Percent Control [4] [%] | Percent Control [5] [%] | Percent Control [6] [%] | Percent Control [7] [%] | Percent Control [8] [%]
1 | COc1ccc(COc2ccc(Cc3cnc(N)nc3N)cc2OC)cc1 [GW632580X] | 100 | 100 | 56 | 100 | 65 | 95 | 98 | 84 | 97 | 100 | 95 | 82 | 100 | 77 | 97 | 87 | 100 | 100 | 100 | 100
2 | COc1ccc2[nH]c3c4[nH]c5ccc(OC)cc5c4c4c(c3c2c1)C(=O)NC4=O [GW296115X] | 21 | 41 | 58 | 89 | 100 | 90 | 60 | 83 | 27 | 72 | 73 | 24 | 71 | 25 | 53 | 66 | 49 | 100 | 21 | 95
3 | Cl.O=S1CCN(Cc2ccc(-c3ccc4ncnc(Nc5ccc(OCc6ccccc6)c(F)c5)c4c3)o2)CC1 [GW576924A] | 100 | 100 | 93 | 83 | 100 | 100 | 43 | 92 | 87 | 100 | 94 | 100 | 100 | 100 | 100 | 100 | 100 | 100 | 100 | 100
4 | NS(=O)(=O)c1ccc(N/N=C2\C(=O)Nc3ccc(Cl)cc32)cc1 [GW280670X] | 100 | 100 | 74 | 100 | 89 | 100 | 100 | 100 | 100 | 100 | 89 | 79 | 100 | 97 | 100 | 100 | 100 | 100 | 100 | 83
5 | COc1cc(N2CCN(C(C)C)CC2)ccc1Nc1nc(Nc2ccc(F)cc2C(=O)NC[C@@H](O)CO)c2cc[nH]c2n1 [GSK1392956A] | 88 | 85 | 66 | 27 | 79 | 76 | 100 | 84 | 25 | 87 | 100 | 52 | 100 | 33 | 100 | 47 | 27 | 78 | 5.7 | 100
6 | NS(=O)(=O)c1ccc(Nc2ncc(-c3ccccc3)o2)cc1 [GW572399X] | 100 | 100 | 73 | 100 | 89 | 100 | 100 | 100 | 94 | 85 | 91 | 100 | 100 | 89 | 100 | 100 | 100 | 100 | 98 | 98
7 | NS(=O)(=O)c1ccc(N/N=C2\C(=O)Nc3ccc(C(=O)NCCc4c[nH]cn4)cc32)cc1 [GW300660X] | 100 | 100 | 74 | 100 | 78 | 100 | 100 | 80 | 59 | 67 | 40 | 100 | 100 | 80 | 100 | 100 | 100 | 100 | 54 | 100
8 | COc1cc(/C=N/Nc2ncnc3[nH]ncc23)ccc1O [GW578748X] | 77 | 5.9 | 47 | 8.9 | 46 | 100 | 100 | 6.9 | 75 | 63 | 33 | 96 | 100 | 5.5 | 100 | 91 | 100 | 100 | 72 | 93
9 | COc1cc(C)c(N(C)C(=O)CN(C)C)cc1Nc1nc(Nc2cccc(F)c2C(N)=O)c2cc[nH]c2n1 [GSK2219385] | 71 | 87 | 73 | 74 | 74 | 95 | 100 | 74 | 88 | 100 | 100 | 84 | 92 | 68 | 100 | 90 | 56 | 96 | 21 | 100
10 | CCS(=O)(=O)c1ccc(OC)c(Nc2ncc(-c3cccc(F)c3)o2)c1 [GW621970X] | 100 | 67 | 94 | 71 | 100 | 85 | 57 | 100 | 100 | 96 | 100 | 90 | 100 | 94 | 100 | 100 | 100 | 100 | 100 | 83
